From the supplement of paper PMC7669877
± gives the uncertainty stated by the source.

The compounds below were run on Candidatus Liberibacter solanacearum in potato hairy roots (assay: relative CLso titer (% of untreated control); higher = less inhibition of bacterial titer). Details: 10 µM; 72 h.
Experimental: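 Primary screen of ~220 Spectrum collection (MicroSource) compounds at 10 µM (0.1% DMSO) on Candidatus Liberibacter solanacearum-infected potato hairy roots in multi-well plates (Gamborg B-5 medium, vacuum infiltrated, 21 °C, dark, 72 h). CLso titer was measured by qPCR of 16S rDNA normalised to potato RPL2 (2^-ddCq), pairwise-standardised against untreated controls, averaged over two biological replicates and expressed as % of untreated.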

SMILES	relative CLso titer [%]
CC(=O)Nc1nnc(S(N)(=O)=O)s1	74.1 ± 19
Clc1ccccc1C(c1ccccc1)(c1ccccc1)n1ccnc1	65.3 ± 14
NCCc1ccc(O)c(O)c1	117 ± 26
CN1CCOC(c2ccccc2)c2ccccc2C1 (stereo not given)	100 ± 38
CCCCOc1cc(C(=O)NCCN(CC)CC)c2ccccc2n1	147 ± 76
CC1(C)[C@@H](OC(=O)CCC(=O)O)CC[C@]2(C)[C@H]3C(=O)C=C4[C@@H]5C[C@@](C)(C(=O)O)CC[C@]5(C)CC[C@@]4(C)[C@]3(C)CC[C@@H]12	132 ± 30
C[C@]12CC[C@@H]3c4ccc(OC(=O)c5ccccc5)cc4CC[C@H]3[C@@H]1CC[C@@H]2O	155 ± 66
CC(C(=O)O)c1cccc(C(=O)c2ccccc2)c1 (stereo not given)	132 ± 34
CCCCOc1ccc(C(=O)CCN2CCCCC2)cc1	156 ± 14
Nc1ncnc2c1ncn2[C@@H]1O[C@H](CO)[C@@H](O)[C@H]1O	51.4 ± 22
Cc1cn([C@H]2C[C@H](N=[N+]=[N-])[C@@H](CO)O2)c(=O)[nH]c1=O	52.6 ± 7.3
O=C(c1ccc(OCCN2CCCCC2)cc1)c1c(-c2ccc(O)cc2)sc2cc(O)ccc12	93 ± 3.9
CC1(C)OC(=O)NC1=O	65.8 ± 3.9
CCN1CCCC(OC(=O)C(c2ccccc2)c2ccccc2)C1 (stereo not given)	188 ± 36
CO[C@@]12[C@H](COC(N)=O)C3=C(C(=O)C(C)=C(N)C3=O)N1C[C@@H]1N[C@@H]12	85 ± 10
Nc1ccc(C(=O)O)cc1	67.7 ± 7.7
CCN(CCCCOC(=O)c1ccc(OC)c(OC)c1)C(C)Cc1ccc(OC)cc1 (stereo not given)	94.6 ± 34
Oc1ncnc2[nH]ncc12	82.5 ± 30
N[C@@H]1CONC1=O	177 ± 11
C[C@@H]1C[C@H]2[C@@H]3CCC4=CC(=O)C=C[C@]4(C)[C@@]3(F)[C@@H](O)C[C@]2(C)[C@@]1(O)C(=O)COP(=O)(O)O	137 ± 29

SMILES	relative CLso titer [%]
Cc1ccc(S(=O)(=O)NC(=O)NN2CCCCCC2)cc1	83.2 ± 12
CC/C(=C(/CC)c1ccc(O)cc1)c1ccc(O)cc1	94.4 ± 41
C[C@]12CCC(=O)C=C1CC[C@@H]1[C@@H]2[C@@H](O)C[C@@]2(C)[C@H]1CC[C@]2(O)C(=O)CO	94.9 ± 25
CN(C)CCC=C1c2ccccc2COc2ccccc21	88.8 ± 1.1
NC(=O)N1c2ccccc2C=Cc2ccccc21	58.7 ± 10
Cc1onc(-c2ccccc2Cl)c1C(=O)N[C@@H]1C(=O)N2[C@@H]1SC(C)(C)[C@@H]2C(=O)O	46.2 ± 1.5
CC1(C)O[C@@H]2C[C@H]3[C@@H]4C[C@H](F)C5=CC(=O)C=C[C@]5(C)[C@H]4[C@@H](O)C[C@]3(C)[C@]2(C(=O)CO)O1	99.4 ± 17
Cc1cc(-c2ccccc2)nnc1NCCN1CCOCC1	86.8 ± 63
Cn1c(=O)c2c(ncn2CC(O)CO)n(C)c1=O (stereo not given)	128 ± 10
CC12CCC(CC1=O)C2(C)C (stereo not given)	97 ± 38
C[C@H](CCC(=O)O)[C@H]1CC[C@H]2[C@@H]3C(=O)C[C@@H]4CC(=O)CC[C@]4(C)[C@H]3CC(=O)[C@]12C	212 ± 78
CN(C)CCOC(c1ccc(Cl)cc1)c1ccccn1 (stereo not given)	35.2 ± 4.8
C=C1CC[C@H](O)C/C1=C/C=C1\CCC[C@]2(C)[C@@H]([C@H](C)/C=C/[C@H](C)C(C)C)CC[C@@H]12	113 ± 37
Cn1nnnc1SCC1=C(C(=O)O)N2C(=O)[C@@H](NC(=O)[C@H](O)c3ccccc3)[C@H]2SC1	133 ± 14
O=S(=O)(O)CCS	110 ± 3.6
COc1cc(CNC(=O)CCCC/C=C/C(C)C)ccc1O	130 ± 4.3
CC1=C(C(=O)O)N2C(=O)[C@@H](NC(=O)[C@H](N)c3ccc(O)cc3)[C@H]2SC1	49.7 ± 6.2
O=C(O)CCC(=O)Nc1ccc(S(=O)(=O)Nc2nccs2)cc1	100 ± 28
COc1ccc(C(=O)c2ccccc2O)c(O)c1	86.9 ± 3.5
C[C@@H]1C[C@H]2[C@@H]3C[C@H](F)C4=CC(=O)C=C[C@]4(C)[C@@]3(F)[C@@H](O)C[C@]2(C)[C@@]1(OC(=O)c1ccco1)C(=O)SCF	92.9 ± 10
